Several values for one entry are separate records, joined by “and”; a condition that tells them apart may be missing. Equal entries are not always repeated. Results filed as inconclusive are left out. Some compounds were tested as several samples or in several runs, with calls that do not always agree. Activity calls are given as the source filed them. How the source made its calls, unless noted: active means hit-call score of the fitted dose curve at least 0.9, where 1 is the maximum; inactive means score below 0.9.
Key:
CD69, CD69 (gene 969) = assay: BSK_SAg_CD69: BioMAP Diversity Plus: SAg Assay for CD69 Biomarker Activity (AID 2283089); conditions: primary human HUVEC with PBMC; actives raise or lower the signal;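 on AC50: cell surface CD69 protein quantified by ELISA with fluorescence detection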
In short: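 Primary human vascular co-culture (umbilical vein endothelium with peripheral blood mononuclear cells) exposed to test chemical for 24 h. CD69 levels quantified by fluorescence ELISA; DMSO served as negative control for bidirectional fitting.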

[1] = read-out: Monocyte Chemoattractant Protein-1 (MCP1), CCL2 (gene 6347); assay: BSK_SAg_MCP1: BioMAP Diversity Plus: SAg Assay for Monocyte Chemoattractant Protein-1 (MCP1) Biomarker Activity (AID 2283090); conditions: primary human HUVEC with PBMC; actives raise or lower the signal
In short: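 Values derive from bidirectional fitting of ELISA-measured MCP1 against DMSO controls. Readings were taken 24 h after dosing human vascular endothelial cells co-cultured with peripheral blood mononuclear cells under superantigen stimulation.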

[2] = read-out: E-selectin (Homo sapiens) (UniProt P16581); assay: BSK_SAg_Eselectin: BioMAP Diversity Plus: SAg Assay for Eselectin Biomarker Activity (AID 2283091); conditions: primary human HUVEC with PBMC; actives raise or lower the signal
In short: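 Human umbilical vein endothelial cells co-cultured with peripheral blood mononuclear cells, SAg system. E-selectin is measured by ELISA 24 h after dosing and fitted bidirectionally against DMSO. Cytotoxicity is checked by SRB staining of parallel cultures.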

[3] = read-out: Monokine induced gamma interferon (MIG), CXCL9 (gene 4283); assay: BSK_SAg_MIG: BioMAP Diversity Plus: SAg Assay for Monokine induced gamma interferon (MIG) Biomarker Activity (AID 2283092); conditions: primary human HUVEC with PBMC; actives raise or lower the signal
In short: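 Endothelial cells and PBMC were co-cultured, exposed to test chemicals, and sampled 24 h later. MIG was measured by ELISA, and responses were fitted in both directions relative to DMSO.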

[4] = BSK_SAg_PBMCCytotoxicity: PBMC Cytotoxicity Assessment in the BioMAP Diversity Plus: SAg Assay (AID 2283093); conditions: primary human HUVEC with PBMC;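 further: PBMC viability measured as Alamar Blue reduction fluorescence at 546/580 nm; fitted both ways against DMSO so a hit may be loss or gain of signal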;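 on AC50: PBMC superantigen activated with SEB plus TSST-1 one hour after compound addition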
In short: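 Alamar Blue reduction (6 h, 546/580 nm) reports PBMC cytotoxicity after 90 h superantigen activation (SEB, TSST-1; 20 ng/mL final each) with 1 h compound pre-treatment. Gain or loss of signal fitted versus DMSO.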

[5] = read-out: Interleukin-8 (IL8), CXCL8 (gene 3576); assay: BSK_SAg_IL8: BioMAP Diversity Plus: SAg Assay for Interleukin-8 (IL8) Biomarker Activity (AID 2283094); conditions: primary human HUVEC with PBMC; actives raise or lower the signal
In short: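 HUVEC/PBMC co-culture, 24 h post-dose; IL-8 by ELISA. Gain or loss of signal fitted bidirectionally vs DMSO baseline.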

[6] = BSK_SAg_Proliferation: Cell Proliferation Assessment in the BioMAP Diversity Plus: SAg Assay (AID 2283095); conditions: primary human HUVEC with PBMC;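 further: relative cell number as total protein by SRB absorbance in sub-confluent culture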
In short: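 HUVEC/PBMC co-culture, 96-well. TCA-fixed (10%), 0.1% SRB stain, A560 at 96 h. Protein content used as viability readout; bidirectional fitting vs DMSO control.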

[7] = BSK_SAg_SRB: Viability Assessment in the BioMAP Diversity Plus: SAg Assay (AID 2283096); conditions: primary human HUVEC with PBMC;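 further: cells read one day after compound addition; hits may be either gain or loss of signal compared with DMSO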
In short: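 This overt-cytotoxicity endpoint quantifies protein in human endothelial/PBMC co-cultures at 24 h using SRB absorbance (560 nm) after trichloroacetic acid fixation. Values reflect signal change from the DMSO negative control, fitted bidirectionally.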

[8] = target: human CYP2A6, CYP2A6 (gene 1548) (UniProt P11509); assay: NVS_ADME_hCYP2A6: NovaScreen (NVS) CYP450-related Enzyme Activity (ADME) Assay for human CYP2A6 (AID 2283099; active means hit-call score of the fitted dose curve at least 0.9, where 1 is the maximum)
In short: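 Recombinant human CYP2A6 expressed in insect cells, cell-free; fluorogenic substrate turnover read by fluorescence intensity 0.5 h after dosing. Primary screen 10 uM in duplicate, then concentration-response up to 20 uM; acetonitrile as negative control.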

[9] = target: human CYP1A1, CYP1A1 (gene 1543) (UniProt P04798); assay: NVS_ADME_hCYP1A1: NovaScreen (NVS) CYP450-related Enzyme Activity (ADME) Assay for human CYP1A1 (AID 2283100; active means hit-call score of the fitted dose curve at least 0.9, where 1 is the maximum)
In short: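 Recombinant CYP1A1 with a fluorogenic substrate, cell-free, read 1 h after dosing; acetonitrile as negative control. Single-concentration screen at 10 uM in duplicate, then concentration-response up to 20 uM for chemicals meeting ~30% inhibition threshold.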

[10] = target: human CYP2B6, CYP2B6 (gene 1555) (UniProt P20813); assay: NVS_ADME_hCYP2B6: NovaScreen (NVS) CYP450-related Enzyme Activity (ADME) Assay for human CYP2B6 (AID 2283101; active means hit-call score of the fitted dose curve at least 0.9, where 1 is the maximum)
In short: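 Cell-free recombinant enzyme assay with a fluorogenic substrate; fluorescence intensity read 1 hour after dosing. Loss of signal relative to acetonitrile negative control indicates inhibition. Primary screen run in duplicate at 10 uM, actives then tested in concentration series.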

[11] = target: human CYP1A2, CYP1A2 (gene 1544) (UniProt P05177); assay: NVS_ADME_hCYP1A2: NovaScreen (NVS) CYP450-related Enzyme Activity (ADME) Assay for human CYP1A2 (AID 2283102; active means hit-call score of the fitted dose curve at least 0.9, where 1 is the maximum;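 on AC50: potency for inhibition since loss of fluorescence marks reduced CYP1A2 activity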)
In short: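 Recombinant human CYP1A2 from insect cells, cell-free, fluorogenic substrate; read 0.5 h after dosing with loss of fluorescence signal indicating inhibition. Primary screen in duplicate at 10 uM, acetonitrile as negative control.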

[12] = target: human CYP2C9, CYP2C9 (gene 1559) (UniProt P11712); assay: NVS_ADME_hCYP2C9: NovaScreen (NVS) CYP450-related Enzyme Activity (ADME) Assay for human CYP2C9 (AID 2283108; active means hit-call score of the fitted dose curve at least 0.9, where 1 is the maximum)
In short: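 Cell-free assay of recombinant human CYP2C9 produced in Sf9 cells, with enzyme activity read by fluorescence intensity 0.75 h after compound addition. Loss of signal versus an acetonitrile negative control indicates inhibition. Primary screen used 10 uM in duplicate; actives were retested in concentration series.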

[13] = target: Cytochrome P450 2C19 (Homo sapiens) (UniProt P33261); assay: NVS_ADME_hCYP2C19: NovaScreen (NVS) CYP450-related Enzyme Activity (ADME) Assay for human CYP2C19 (AID 2283113; active means hit-call score of the fitted dose curve at least 0.9, where 1 is the maximum;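 further: potency for inhibition seen as loss of fluorescent signal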)
In short: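 Cell-free recombinant human CYP2C19 from insect cells, fluorescent substrate; activity read by fluorescence intensity 1 h after dosing. Primary screen in duplicate at 10 uM; actives retested in concentration series. Signal loss versus acetonitrile negative control.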

[14] = target: Cytochrome P450 3A4 (Homo sapiens) (UniProt P08684); assay: NVS_ADME_hCYP3A4: NovaScreen (NVS) CYP450-related Enzyme Activity (ADME) Assay for human CYP3A4 (AID 2283110; active means hit-call score of the fitted dose curve at least 0.9, where 1 is the maximum)
In short: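 Activity is derived from decreased fluorescence intensity relative to acetonitrile, measured 0.33 hour after dosing insect-cell-expressed CYP3A4 in a cell-free format. Screening used 10 uM in duplicate before concentration-response follow-up.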

[15] = target: human CYP19A1, CYP19A1 (gene 1588) (UniProt P11511); assay: NVS_ADME_hCYP19A1: NovaScreen (NVS) CYP450-related Enzyme Activity (ADME) Assay for human CYP19A1 (AID 2283098; active means hit-call score of the fitted dose curve at least 0.9, where 1 is the maximum)
In short: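 Compounds were first screened at 10 uM in duplicate against purified enzyme, with a fluorogenic substrate and fluorescence intensity detection after 0.5 h. Inhibition appears as reduced signal against acetonitrile control.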

Chain of E-selectin (Homo sapiens) (P16581 whole entry, looked up): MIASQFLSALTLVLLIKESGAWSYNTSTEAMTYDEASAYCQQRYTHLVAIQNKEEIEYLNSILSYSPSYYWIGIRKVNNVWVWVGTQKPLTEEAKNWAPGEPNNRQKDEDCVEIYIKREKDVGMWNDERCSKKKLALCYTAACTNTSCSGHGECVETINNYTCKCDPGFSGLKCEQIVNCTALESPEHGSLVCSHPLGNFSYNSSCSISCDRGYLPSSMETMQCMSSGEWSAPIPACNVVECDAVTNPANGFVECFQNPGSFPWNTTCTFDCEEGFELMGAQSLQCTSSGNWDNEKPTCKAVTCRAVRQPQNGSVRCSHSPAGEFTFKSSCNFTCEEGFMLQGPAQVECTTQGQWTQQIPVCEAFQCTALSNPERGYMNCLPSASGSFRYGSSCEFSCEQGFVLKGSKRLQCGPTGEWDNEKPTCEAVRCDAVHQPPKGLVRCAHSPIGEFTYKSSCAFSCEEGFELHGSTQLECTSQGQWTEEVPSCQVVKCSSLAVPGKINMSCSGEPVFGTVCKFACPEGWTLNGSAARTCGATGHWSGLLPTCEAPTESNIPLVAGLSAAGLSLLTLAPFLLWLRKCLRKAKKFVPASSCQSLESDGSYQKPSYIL
Chain of human CYP1A1, CYP1A1 (gene 1543) (P04798 whole entry, looked up): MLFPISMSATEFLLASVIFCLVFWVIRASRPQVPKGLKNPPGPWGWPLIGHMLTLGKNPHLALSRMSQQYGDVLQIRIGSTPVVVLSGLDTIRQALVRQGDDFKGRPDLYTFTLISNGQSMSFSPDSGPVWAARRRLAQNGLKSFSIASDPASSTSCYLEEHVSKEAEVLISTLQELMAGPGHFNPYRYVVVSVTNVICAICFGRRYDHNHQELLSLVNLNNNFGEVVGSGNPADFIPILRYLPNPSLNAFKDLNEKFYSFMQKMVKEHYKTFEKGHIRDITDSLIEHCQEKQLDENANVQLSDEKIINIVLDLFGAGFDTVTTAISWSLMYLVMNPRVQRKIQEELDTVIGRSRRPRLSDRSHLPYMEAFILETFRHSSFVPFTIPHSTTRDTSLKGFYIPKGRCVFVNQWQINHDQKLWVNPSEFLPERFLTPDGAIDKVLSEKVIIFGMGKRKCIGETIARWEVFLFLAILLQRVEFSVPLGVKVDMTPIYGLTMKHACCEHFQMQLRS
Chain of human CYP1A2, CYP1A2 (gene 1544) (P05177 whole entry, looked up): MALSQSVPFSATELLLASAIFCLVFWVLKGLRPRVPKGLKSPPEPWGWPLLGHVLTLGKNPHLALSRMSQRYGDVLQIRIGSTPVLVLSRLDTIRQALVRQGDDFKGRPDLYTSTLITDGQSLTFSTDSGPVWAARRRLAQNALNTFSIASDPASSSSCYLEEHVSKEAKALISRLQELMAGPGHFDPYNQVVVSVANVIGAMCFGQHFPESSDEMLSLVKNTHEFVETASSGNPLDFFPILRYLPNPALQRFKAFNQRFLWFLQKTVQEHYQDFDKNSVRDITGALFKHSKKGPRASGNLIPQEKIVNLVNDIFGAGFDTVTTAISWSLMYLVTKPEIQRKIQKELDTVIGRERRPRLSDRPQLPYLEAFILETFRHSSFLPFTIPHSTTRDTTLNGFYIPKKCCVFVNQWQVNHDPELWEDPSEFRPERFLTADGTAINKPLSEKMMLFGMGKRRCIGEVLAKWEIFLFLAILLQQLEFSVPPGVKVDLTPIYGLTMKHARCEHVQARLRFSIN
Chain of human CYP2C9, CYP2C9 (gene 1559) (P11712 whole entry, looked up): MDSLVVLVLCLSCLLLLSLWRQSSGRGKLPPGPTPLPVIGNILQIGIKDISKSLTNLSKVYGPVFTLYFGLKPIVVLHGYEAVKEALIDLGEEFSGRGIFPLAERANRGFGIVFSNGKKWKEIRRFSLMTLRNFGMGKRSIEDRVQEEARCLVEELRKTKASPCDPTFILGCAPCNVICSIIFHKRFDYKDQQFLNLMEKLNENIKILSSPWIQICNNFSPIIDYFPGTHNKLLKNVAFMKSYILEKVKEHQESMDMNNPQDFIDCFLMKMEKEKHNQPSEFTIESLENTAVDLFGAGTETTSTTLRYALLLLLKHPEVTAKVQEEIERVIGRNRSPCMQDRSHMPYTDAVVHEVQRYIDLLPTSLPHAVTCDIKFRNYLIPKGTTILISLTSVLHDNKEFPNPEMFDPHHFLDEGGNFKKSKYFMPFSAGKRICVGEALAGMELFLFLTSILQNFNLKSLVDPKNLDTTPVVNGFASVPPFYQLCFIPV
Chain of human CYP2B6, CYP2B6 (gene 1555) (P20813 whole entry, looked up): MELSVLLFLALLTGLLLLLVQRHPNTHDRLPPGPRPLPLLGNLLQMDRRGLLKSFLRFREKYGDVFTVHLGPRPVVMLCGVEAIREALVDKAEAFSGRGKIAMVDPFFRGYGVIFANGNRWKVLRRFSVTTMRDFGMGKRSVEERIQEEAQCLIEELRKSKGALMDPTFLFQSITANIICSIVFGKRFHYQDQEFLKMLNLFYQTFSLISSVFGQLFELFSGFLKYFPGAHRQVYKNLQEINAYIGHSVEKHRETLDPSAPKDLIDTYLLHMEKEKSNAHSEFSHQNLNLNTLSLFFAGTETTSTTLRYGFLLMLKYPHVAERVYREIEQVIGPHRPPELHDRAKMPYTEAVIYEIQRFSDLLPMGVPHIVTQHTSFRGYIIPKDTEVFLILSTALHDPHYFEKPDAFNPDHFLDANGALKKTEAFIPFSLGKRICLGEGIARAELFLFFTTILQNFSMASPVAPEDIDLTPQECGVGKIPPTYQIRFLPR
Chain of human CYP2A6, CYP2A6 (gene 1548) (P11509 whole entry, looked up): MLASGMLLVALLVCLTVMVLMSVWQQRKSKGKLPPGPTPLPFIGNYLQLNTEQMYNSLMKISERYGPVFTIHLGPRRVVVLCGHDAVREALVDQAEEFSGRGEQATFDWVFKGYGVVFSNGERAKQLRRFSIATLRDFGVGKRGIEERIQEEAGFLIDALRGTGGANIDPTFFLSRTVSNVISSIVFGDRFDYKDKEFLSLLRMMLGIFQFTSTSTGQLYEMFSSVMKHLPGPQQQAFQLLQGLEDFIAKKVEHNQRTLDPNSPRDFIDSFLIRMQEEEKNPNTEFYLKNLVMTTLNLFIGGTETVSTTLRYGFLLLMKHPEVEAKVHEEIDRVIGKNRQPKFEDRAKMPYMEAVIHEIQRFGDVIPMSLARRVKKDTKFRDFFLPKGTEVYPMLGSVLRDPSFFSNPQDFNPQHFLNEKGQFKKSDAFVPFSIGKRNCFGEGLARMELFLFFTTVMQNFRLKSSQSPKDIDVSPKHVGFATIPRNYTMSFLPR
Chain of Cytochrome P450 3A4 (Homo sapiens) (P08684 whole entry, looked up): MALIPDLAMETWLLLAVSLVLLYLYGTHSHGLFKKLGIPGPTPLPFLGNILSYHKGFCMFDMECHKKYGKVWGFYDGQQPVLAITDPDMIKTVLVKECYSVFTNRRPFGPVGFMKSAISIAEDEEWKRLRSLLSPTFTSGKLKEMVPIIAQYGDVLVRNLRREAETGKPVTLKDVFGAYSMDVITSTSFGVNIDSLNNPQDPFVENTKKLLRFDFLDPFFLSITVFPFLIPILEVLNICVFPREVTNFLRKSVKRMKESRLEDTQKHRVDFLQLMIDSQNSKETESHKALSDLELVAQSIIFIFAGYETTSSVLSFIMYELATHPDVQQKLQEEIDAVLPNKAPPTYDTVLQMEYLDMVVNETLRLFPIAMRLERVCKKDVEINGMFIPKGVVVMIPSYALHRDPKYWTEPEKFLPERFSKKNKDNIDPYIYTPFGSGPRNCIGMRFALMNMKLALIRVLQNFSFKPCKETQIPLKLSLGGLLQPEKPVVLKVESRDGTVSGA
Chain of human CYP19A1, CYP19A1 (gene 1588) (P11511 whole entry, looked up): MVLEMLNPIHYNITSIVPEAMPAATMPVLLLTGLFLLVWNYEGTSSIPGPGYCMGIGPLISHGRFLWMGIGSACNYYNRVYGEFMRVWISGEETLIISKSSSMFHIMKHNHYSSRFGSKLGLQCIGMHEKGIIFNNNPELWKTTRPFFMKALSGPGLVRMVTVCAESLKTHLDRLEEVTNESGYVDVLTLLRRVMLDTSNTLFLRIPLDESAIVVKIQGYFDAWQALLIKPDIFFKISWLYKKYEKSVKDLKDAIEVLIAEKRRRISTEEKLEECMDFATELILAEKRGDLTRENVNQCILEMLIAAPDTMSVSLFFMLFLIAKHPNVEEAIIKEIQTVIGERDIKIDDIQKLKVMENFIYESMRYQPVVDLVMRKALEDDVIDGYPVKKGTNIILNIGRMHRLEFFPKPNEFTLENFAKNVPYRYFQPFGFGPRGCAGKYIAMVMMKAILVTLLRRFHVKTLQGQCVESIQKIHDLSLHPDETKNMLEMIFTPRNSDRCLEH

SMILES: Cc1ccccc1N
- outcome (CD69, CD69 (gene 969)): inactive
- outcome [1]: inactive
- outcome [2]: inactive
- outcome [3]: inactive
- outcome [4]: inactive
- outcome [5]: inactive
- outcome [6]: inactive
- outcome [7]: inactive

SMILES: ClCC(Cl)CCl
- outcome (CD69, CD69 (gene 969)): inactive
- outcome [1]: inactive
- outcome [2]: inactive
- outcome [3]: inactive
- outcome [4]: inactive
- outcome [5]: inactive
- outcome [6]: inactive
- outcome [7]: inactive

SMILES: COc1cc(-c2ccc(N)c(OC)c2)ccc1N
- outcome (CD69, CD69 (gene 969)): inactive
- outcome [1]: inactive
- outcome [3]: inactive
- outcome [4]: inactive
- AC50 [5]: 7.64 µM (active)
- outcome [5]: inactive
- AC50 [6]: 11.8 µM (active)
- outcome [6]: inactive
- outcome [7]: inactive
- outcome [8]: inactive
- AC50 [9]: 3.13 µM (active) and 3.48 µM (active)
- AC50 [10]: 6.76 µM (active) and 3.92 µM (active)
- AC50 [11]: 1.27 µM (active)
- outcome [11]: inactive
- AC50 [12]: 7.03 µM (active)
- AC50 [13]: 3.49 µM (active) and 2.33 µM (active)

SMILES: O=C(O)C(F)(F)C(F)(F)C(F)(F)C(F)(F)C(F)(F)C(F)(F)C(F)(F)C(F)(F)C(F)(F)C(F)(F)F
- AC50 (CD69, CD69 (gene 969)): 30.5 µM (active)
- outcome (CD69, CD69 (gene 969)): inactive
- AC50 [1]: 35.1 µM (active)
- outcome [1]: inactive
- AC50 [3]: 34.9 µM (active)
- outcome [3]: inactive
- AC50 [4]: 31.5 µM (active)
- outcome [4]: inactive
- AC50 [5]: 26.8 µM (active)
- outcome [5]: inactive
- AC50 [6]: 32.8 µM (active)
- outcome [6]: inactive
- AC50 [7]: 29.4 µM (active)
- outcome [7]: inactive
- AC50 [12]: 1.58 µM (active)
- AC50 [13]: 16.2 µM (active)

SMILES: CCOP(=S)(OCC)Oc1nc(Cl)c(Cl)cc1Cl
- AC50 (CD69, CD69 (gene 969)): 20 µM (active)
- AC50 [1]: 30.1 µM (active)
- AC50 [2]: 28 µM (active)
- outcome [3]: inactive
- AC50 [4]: 34.3 µM (active)
- AC50 [5]: 20 µM (active)
- AC50 [6]: 34.4 µM (active)
- outcome [7]: inactive

SMILES: ClC(Cl)=C(Cl)C(Cl)=C(Cl)Cl
- outcome (CD69, CD69 (gene 969)): inactive
- outcome [1]: inactive
- outcome [2]: inactive
- outcome [3]: inactive
- AC50 [4]: 33.1 µM (active)
- outcome [5]: inactive
- AC50 [6]: 31.7 µM (active)
- outcome [7]: inactive

SMILES: CC12CC1(C)C(=O)N(c1cc(Cl)cc(Cl)c1)C2=O (centres undefined)
- outcome (CD69, CD69 (gene 969)): inactive
- outcome [1]: inactive
- outcome [2]: inactive
- outcome [3]: inactive
- outcome [4]: inactive
- outcome [5]: inactive
- outcome [6]: inactive
- outcome [7]: inactive
- outcome [14]: inactive

SMILES: COC(=O)Cc1ccccc1
- outcome (CD69, CD69 (gene 969)): inactive
- outcome [1]: inactive
- outcome [2]: inactive
- outcome [3]: inactive
- outcome [4]: inactive
- outcome [5]: inactive
- outcome [6]: inactive
- outcome [7]: inactive

SMILES: Oc1cccc2cccnc12
- outcome (CD69, CD69 (gene 969)): inactive
- outcome [1]: inactive
- AC50 [2]: 2.77 µM (active)
- outcome [3]: inactive
- AC50 [4]: 3.57 µM (active)
- outcome [5]: inactive
- AC50 [6]: 4.71 µM (active)
- outcome [7]: inactive
- outcome [15]: inactive

SMILES: C(=NC1CCCCC1)=NC1CCCCC1
- AC50 (CD69, CD69 (gene 969)): 7.97 µM (active)
- AC50 [1]: 19.3 µM (active)
- AC50 [3]: 12.6 µM (active)
- AC50 [4]: 16.5 µM (active)
- AC50 [5]: 3.97 µM (active)
- AC50 [6]: 0.499 µM (active)
- AC50 [7]: 30 µM (active)

SMILES: COc1cc(OC)nc(NC(=O)NS(=O)(=O)c2ncccc2C(=O)N(C)C)n1
- outcome (CD69, CD69 (gene 969)): inactive
- outcome [1]: inactive
- outcome [2]: inactive
- outcome [3]: inactive
- outcome [4]: inactive
- outcome [5]: inactive
- outcome [6]: inactive
- outcome [7]: inactive

SMILES: C[C@]12CCC(=O)C[C@@H]1CC[C@@H]1[C@@H]2CC[C@]2(C)[C@@H](O)CC[C@@H]12
- outcome (CD69, CD69 (gene 969)): inactive
- AC50 [1]: 28.2 µM (active)
- outcome [3]: inactive
- outcome [4]: inactive
- outcome [5]: inactive
- outcome [6]: inactive
- AC50 [7]: 25.7 µM (active)

SMILES: O=C(O)C(F)(F)C(F)(F)C(F)(F)C(F)(F)C(F)(F)C(F)(F)F
- outcome (CD69, CD69 (gene 969)): inactive
- outcome [1]: inactive
- outcome [3]: inactive
- outcome [4]: inactive
- outcome [5]: inactive
- outcome [6]: inactive
- outcome [7]: inactive

SMILES: NC(=S)Nc1ccccc1
- outcome (CD69, CD69 (gene 969)): inactive
- outcome [1]: inactive
- outcome [2]: inactive
- outcome [3]: inactive
- outcome [4]: inactive
- outcome [5]: inactive
- outcome [6]: inactive
- outcome [7]: inactive

SMILES: CC(=O)OC(c1ccccc1)C(Cl)(Cl)Cl (centres undefined)
- AC50 (CD69, CD69 (gene 969)): 14.2 µM (active)
- outcome (CD69, CD69 (gene 969)): inactive
- outcome [1]: inactive
- outcome [3]: inactive
- outcome [4]: inactive
- AC50 [5]: 13.4 µM (active)
- outcome [5]: inactive
- outcome [6]: inactive
- outcome [7]: inactive

SMILES: BrCCBr
- outcome (CD69, CD69 (gene 969)): inactive
- outcome [1]: inactive
- outcome [2]: inactive
- outcome [3]: inactive
- outcome [4]: inactive
- outcome [5]: inactive
- outcome [6]: inactive
- outcome [7]: inactive

— PubChem BioAssay (EPA / NIEHS)
